{"source": "PubChem BioAssay AID504467", "about": "(National Center for Advancing Translational Sciences (NCATS), 2011)", "note": "Hit rate of the full screen: of about 330,000 compounds, about 7,700 (2.3%) were called active. Another 26% or so got no clear call; they are omitted. The sample as a whole holds a higher share of actives than the screen did. A number with no mark means an inactive call. The call rests on the fitted dose curve; in most records, active means well fitted inhibition curve with a large enough effect; inconclusive means small, poorly fitted or top-dose-only effect, or effect the other way; inactive means flat fitted curve, though single readings scatter.", "data": [{"assay": "qHTS screen for small molecules that inhibit ELG1-dependent DNA repair in human embryonic kidney (HEK293T) cells expressing luciferase-tagged ELG1; further: nearly all actives have a fitted effect of over 55% in size; further: potency means the concentration at half of the fitted maximal effect; on activity change, negative = inhibition: on the % scale 0 is the no-effect control and ±100 the full control effect", "details": "HEK293T ELG1-luciferase reporter, luminescence, 16 h, DNA damage induced by 5-fluorouridine; series mostly up to 46.1 µM; activity change, negative = inhibition: at the top concentration", "summary_of_the_method": "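Cells (2,000 per well) received 5-fluorouridine plus test compound or DMSO and were incubated 16 hr at 37 °C, 5% CO2. Luciferase activity was read by luminescence 30 min after ONE-Glo addition; signal suppression marked inhibition of damage-induced ELG1 function.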", "units": {"activity change, negative = inhibition": "%"}, "values": [{"compound": "CCC(C)N(C(=O)CSc1ncnc2c1cnn2-c1ccccc1)C1CCS(=O)(=O)C1", "note": "(configuration not stated)", "activity change, negative = inhibition": -23.7}, {"compound": "COc1ccc(C(=O)O)cc1S(=O)(=O)NC1CCN(Cc2ccccc2)CC1", "activity change, negative = inhibition": 18.1}, {"compound": "COc1cc(NC(=O)COC(=O)c2cc(S(=O)(=O)N3CCOCC3)ccc2F)cc(OC)c1", "activity change, negative = inhibition": -6.98}, {"compound": "COc1ccccc1CNC(=O)C1CCCN(S(=O)(=O)c2cccc3cccnc23)C1", "note": "(configuration not stated)", "activity change, negative = inhibition": -0.624}, {"compound": "O=C(Nc1nnc(COc2ccccc2)s1)Nc1ccccc1F", "activity change, negative = inhibition": 1.38}, {"compound": "Cc1cccc(NC(=O)c2ccc3c(=O)n(CC4CCCO4)c(=S)[nH]c3c2)c1", "note": "(configuration not stated)", "Potency": "16.4 µM (active)"}, {"compound": "CCOc1ccc(NC(=O)COc2ccc(S(=O)(=O)N3CCCC3)cc2)cc1", "activity change, negative = inhibition": 0.975}, {"compound": "C/C(=C\\c1ccco1)CN1CCC(N2CCC(C(=O)N3CCOCC3)CC2)CC1", "activity change, negative = inhibition": 0.385}, {"compound": "CN(CC(=O)Nc1ccc(C(N)=O)cc1)S(=O)(=O)c1ccc2c(c1)OCCO2", "activity change, negative = inhibition": 8.22}, {"compound": "COc1ccc(N2CCN(C(=O)Cn3cnc4sc(C)c(S(=O)(=O)N5CCOCC5)c4c3=O)CC2)cc1", "activity change, negative = inhibition": -2.61}, {"compound": "COc1ccccc1NC(=O)c1cc(Cl)nc2ccccc12", "activity change, negative = inhibition": -10.3}, {"compound": "COc1ccc(OCC(=O)Nc2ccc(NC(=O)c3ccco3)c(C)c2)cc1", "activity change, negative = inhibition": 22.9}, {"compound": "COc1ccc(CCNC(=O)C2CCCN(S(=O)(=O)c3ccc(OC)cc3)C2)cc1", "note": "(configuration not stated)", "activity change, negative = inhibition": -14.9}, {"compound": "C=CCSc1nsc(NC(=O)Nc2cccc(C(C)=O)c2)n1", "Potency": "7.3 µM (active)"}, {"compound": "CC12CCC(C(=O)N3CCN(c4ncccn4)CC3)(c3nc4ccccc4nc31)C2(C)C", "note": "(configuration not stated)", "Potency": "4.11 µM (active)"}, {"compound": "CCN(CC(=O)Nc1ccc(S(=O)(=O)N2CCCC2)cc1)CC(=O)Nc1cccc(OC)c1", "activity change, negative = inhibition": 0.139}, {"compound": "CN(Cc1nc2ccccc2s1)C(=O)c1ccc(F)cc1", "activity change, negative = inhibition": 11.3}, {"compound": "Cc1ccc(NC(=O)C(C)OC(=O)Cc2c[nH]c3ccccc23)cc1S(=O)(=O)N1CCOCC1", "note": "(configuration not stated)", "Potency": "18.3 µM (active)"}, {"compound": "Cc1cccc(OCC(=O)Nc2ccc(NC(=O)c3ccco3)c(C)c2)c1", "activity change, negative = inhibition": 4.01}, {"compound": "COc1cc(OC)cc(C(=O)N[C@H](C(=O)NNC(=O)c2ccc(Br)cc2)C(C)C)c1", "activity change, negative = inhibition": -27.5}, {"compound": "COc1ccc(C(=O)Nc2ccc3nc(N4CCCCC4)cc(C)c3c2)cc1OC", "Potency": "23.1 µM (active)"}, {"compound": "O=C(CSc1nc2ccccc2c(=O)n1Cc1ccc(F)cc1)NCC1CCCO1", "note": "(configuration not stated)", "activity change, negative = inhibition": 4.76}, {"compound": "Cc1cccc(N2CCC(NCc3c(C(=O)N4CCCCC4)nc4c(C)cccn34)CC2)c1", "Potency": "25.9 µM (active)"}, {"compound": "NC(=O)c1ccc(Nc2ccc3c(c2)CCC3)c([N+](=O)[O-])c1", "Potency": "11.6 µM (active)"}, {"compound": "COc1ccc(C(C(=O)NCC2CCCO2)N(C(=O)Cn2nnc3ccccc32)c2ccc(NC(C)=O)cc2)cc1OC", "note": "(configuration not stated)", "activity change, negative = inhibition": 22.7}, {"compound": "CCOc1ccc(NS(=O)(=O)c2ccc(C(=O)NC3CCN(Cc4ccccc4)CC3)cc2)cc1", "activity change, negative = inhibition": -23}, {"compound": "O=C(C1CCN(C2CCN(Cc3cccc4c3OCO4)CC2)CC1)N1CCOCC1", "activity change, negative = inhibition": -21.1}, {"compound": "CC(C)(C)n1ncc2c(=O)n(Cc3c(Cl)cccc3Br)cnc21", "activity change, negative = inhibition": -23.1}, {"compound": "Cc1nc2ccccc2c(-c2ccccc2)c1C(=O)c1ccccc1", "activity change, negative = inhibition": -18.7}, {"compound": "CCCC(CNC(=O)COC(=O)C1=NNC(=O)CC1)c1ccc(Cl)cc1Cl", "note": "(configuration not stated)", "activity change, negative = inhibition": -1.01}, {"compound": "Nc1nnnn1/N=C/c1cc([N+](=O)[O-])ccc1O", "activity change, negative = inhibition": -2.35}, {"compound": "COc1ccc(NC(=O)CNC(=O)Cc2ccccc2)cc1OC", "activity change, negative = inhibition": 1.57}, {"compound": "CCc1cc2c(N3CCN(c4nnc(CC)s4)CC3)ncnc2s1", "Potency": "18.4 µM (active)"}, {"compound": "CCCCC[C@@H]1C=C(C(=O)O)[C@H](c2ccc(C#N)cc2)N1S(=O)(=O)c1ccc(C)cc1", "activity change, negative = inhibition": -1.41}, {"compound": "COc1ccc(C(=O)Nc2ccccc2C(=O)N2CCN(c3ccccc3)CC2)cc1", "activity change, negative = inhibition": 8.95}, {"compound": "COc1ccc(C)cc1NC(=O)CCC(=O)Nc1nnc(C(F)(F)F)s1", "activity change, negative = inhibition": 7.17}, {"compound": "COc1ccccc1CNS(=O)(=O)c1cc(C(=O)NCc2ccccn2)c(Cl)cc1Cl", "activity change, negative = inhibition": -4.45}, {"compound": "Cc1ccc2c(c1)c1ncn(Cc3ccc(F)cc3)c(=O)c1n2C", "activity change, negative = inhibition": 10.3}, {"compound": "O=C(COC(=O)c1ccc(O)cc1O)c1ccc2c(c1)OCCO2", "activity change, negative = inhibition": 0}, {"compound": "O=C(CN1CCN(c2ccccc2O)CC1)NC(=O)NCc1ccccc1", "activity change, negative = inhibition": -4.25}, {"compound": "Cc1ccc2nc(SCC(=O)N3CC(C)OC(C)C3)nc(=O)n2c1", "note": "(configuration not stated)", "activity change, negative = inhibition": 28.1}, {"compound": "CCOCCCN(C)C1CCN(C(=O)c2oc3ccccc3c2NC(=O)Cc2cccc([N+](=O)[O-])c2)CC1", "activity change, negative = inhibition": -0.878}, {"compound": "COCCNc1nc(N)c([N+](=O)[O-])c(N2CCCCCC2)n1", "activity change, negative = inhibition": -15.1}, {"compound": "CCOC(=O)c1c(C)[nH]c2c1-c1ccccc1C(=O)C2=O", "Potency": "2.91 µM (active)"}, {"compound": "Cc1ccc(C)c(OCCC(=O)Nc2cccc(S(=O)(=O)N3CCCC3)c2)c1", "activity change, negative = inhibition": -28.4}, {"compound": "O=C(O)C1CCCN(S(=O)(=O)c2cccc3cccnc23)C1", "note": "(configuration not stated)", "activity change, negative = inhibition": 5.15}, {"compound": "COc1ccc(NC(C)=O)cc1NC(=O)CN1CCN(C2c3ccccc3-c3ccccc32)CC1", "Potency": "0.92 µM (active)"}]}]}
